# In PubChem BioAssay (NCATS):
# Results filed as inconclusive are left out. Entries that show only a call come without a potency. Calls of active or inactive are those of the source. Unless noted, calls come from the whole dose curve; as a rule, active = well fitted curve in the direction sought with a large enough effect; inconclusive = small, poorly fitted or top-dose-only effect, or another doubt; inactive = no such curve, though single readings can be large; an effect the other way counts as inactive or inconclusive.
# Experiments:
# [1] = AP1 Signaling Pathway (AID 357; active = well fitted curve in either direction with a large enough effect, not every such curve was filed as active;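 note: ME-180 reporter cells stimulated with EGF at its EC50 level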); conditions: ME-180 (cervical carcinoma) AP-1-bla reporter, EGF-induced, beta-lactamase ratio, 5 h; at 7.69 µM (top of the series) unless noted
# In short: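 AP-1-bla ME-180 cells, Opti-MEM + 0.5% dialyzed FBS, plated overnight 37 °C. Cpd titration + EC50 EGF, 5 h 37 °C. CCF4 2.5 h RT; ex 405, em 460/530 ratio → %activity, AC50.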
# [2] = molecular target: Dual specificity protein kinase CLK4 (Homo sapiens) (UniProt Q9HAZ1); assay: qHTS Assay for Inhibitors of CDC-like Kinase 4 (ADP-Glo Assay) (AID 1771); note: nearly all actives have a fitted effect of over 70% in size
# In short: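 Kinase reaction: Clk4 at 25 nM, RS repeat peptide substrate at 100 uM, ATP at 1 uM, 1 hr, room temperature. Product ADP detected as luciferase signal via ADP-Glo.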
# [3] = molecular target: Dual specificity protein kinase CLK4 (Homo sapiens) (UniProt Q9HAZ1); assay: qHTS Assay for Inhibitors of CDC-like Kinase 4 (ADP-FP Assay) (AID 1795);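 note: recombinant human CLK4 phosphorylating RS repeat peptide at 1 µM ATP; nearly all actives have a fitted effect of over 60% in size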
# In short: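 Inhibition of ADP formation by 6.25 nM Clk4 is measured using 1 uM ATP and 100 uM RS repeat peptide over one hour. Produced ADP displaces a fluorescent tracer from antibody, lowering polarization.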
# [4] = HepG2 viability counterscreen (readout 1: protease activity) against the NCATS DSHEA and TCM libraries (AID 1794841);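 note: cells exposed to compounds for about 24 h before the protease read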
# In short: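 Cytotoxicity was assessed in HepG2 cells plated at 1,000 cells/well and exposed for about 24 hours to a concentration series. Protease activity and ATP content were measured sequentially in each well.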
# [5] = molecular target: Cytochrome P450 2C9 (Homo sapiens) (UniProt P11712); assay: qHTS for inhibitors of CYP2C9 against the NCATS DSHEA and TCM libraries (AID 1919973); note: potency is the fitted concentration of half-maximal effect;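 for activity change, negative = inhibition: luminogenic pro-luciferin CYP2C9 substrate turned into luciferin with NADPH regeneration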
# In short: (§1)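 Light output from converted D-luciferin reports remaining CYP activity. Compounds preincubate with enzyme and substrate for 15 min; NADPH regeneration (1x final) runs the reaction for 30-45 min.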
# [6] = molecular target: Cytochrome P450 2C19 (Homo sapiens) (UniProt P33261); assay: qHTS for inhibitors of CYP2C19 against the NCATS DSHEA and TCM libraries (AID 1919974);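 note: luminescence from luciferin released by CYP2C19 oxidation of a pro-luciferin substrate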; note: potency is the fitted concentration of half-maximal effect
# In short: as §1
# [7] = Dual reporter qHTS for antagonist of Pregnane X Receptor (hPXR) against the NCATS DSHEA and TCM libraries: Fluorescence Readout (AID 1920061)
# In short: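 HepG2 hPXR-Luc, 2000 cells/well, charcoal-stripped FBS medium; 5 h attach; RIF 2 uM final; 24 h 37C/5% CO2; CellTiter-Fluor 1 h, fluor 405/540; ONE-Glo 30 min RT, lum.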
# [8] = molecular target: Cytochrome P450 3A4 (Homo sapiens) (UniProt P08684); assay: qHTS Assay for Inhibitors and Substrates of Cytochrome P450 3A4 (AID 884); note: nearly all actives have a fitted effect of over 50% in size
# In short: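 20 nM human CYP3A4 with 25 uM Luciferin-PPXE (at KM) in 200 mM KPO4, preincubated 10 min with compound; NADPH regeneration started a 60 min RT reaction. Luciferin detected by luminescence, normalized to 57 uM ketoconazole as full inhibition.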
# [9] = qHTS assay for small molecule antagonists of retinoid X receptor alpha signaling (AID 588546; active = well fitted inhibition curve with a large enough effect in the signal ratio, with a control signal flat, not every such curve was filed as active; the % refers to the signal ratio;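 note: cells stimulated with 9-cis-retinoic acid as agonist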); conditions: HEK293T RXRa-UAS-bla, beta-lactamase ratio, antagonist mode; measured here: W530 green channel, cytotoxicity proxy
# In short: (§2)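 Beta-lactamase reporter inhibition, read as CCF4 fluorescence ratio (ex 405, em 460/530 nm) after 2 h at RT. HEK293T UAS-bla cells, 2500/well, were stimulated with 9-cis-RA at 500 or 100 nM final alongside test compound for 18 h at 37 C.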
# [10] = molecular target: Retinoic acid receptor RXR-alpha (Homo sapiens) (UniProt P19793); assay: as above; conditions: HEK293T RXRa-UAS-bla, beta-lactamase ratio, antagonist mode
# In short: as §2
# [11] = qHTS assay for environmental chemicals that activate the Aryl hydrocarbon Receptor (AhR) signaling pathway (AID 651777); conditions: 1A2-DRE human hepatoma cells, luciferase, 24 h; activation: stronger effect = higher value; note: nearly all actives have a fitted effect of over 15% in size
# In short: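 Reporter gene assay: hepatoma cells with DRE/CYP1A2-luciferase, 24 hr compound incubation at 37 C, 5% CO2, luminescence after One-Glo (30 min, RT).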
# [12] = molecular target: Peroxisome proliferator-activated receptor alpha (Homo sapiens) (UniProt Q07869); assay: qHTS assay for small molecule agonists of the peroxisome proliferator-activated receptor alpha (PPARalpha) signaling pathway (AID 651778); conditions: PathHunter PPARalpha complementation, chemiluminescence, 6 h; max response: stronger effect = higher value
# In short: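 Cells plated at 2,000/well and held overnight at 37 C, 5% CO2, then compound added by pin tool for 6 hr; after PathHunter detection reagent and 60 min at room temperature, chemiluminescence from enzyme complementation was read.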
# [13] = qHTS assay for small molecule agonists of the antioxidant response element (ARE) signaling pathway measured by Nrf2-dependant transcriptional activity - cell viability counter screen (AID 720653; active = well fitted curve in the direction sought with a large enough effect in the repeat runs; an effect the other way counts as inactive or inconclusive); conditions: ARE-bla HepG2 viability, CellTiter-Glo ATP luminescence, 16 h; max response: stronger effect = lower value
# In short: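 ARE-bla HepG2 cells (2,000/well) rested 5 hrs at 37C/5% CO2, then exposed to compounds in DMSO for 16 hrs. Viability was read in the same wells as intracellular ATP by luminescence, 30 min at room temperature after reagent addition.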
# [14] = qHTS assay for cell viability of HEK293 cells (AID 743288); conditions: ATP luminescence (CellTiter-Glo), 18 h; max response: stronger effect = lower value; note: nearly all actives have a fitted effect of over 50% in size
# In short: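 The Tox21 protocol used parental HEK293 cells treated for 18 h at 37 C with compounds delivered by pintool; ATP-coupled luminescence after 30 min at room temperature gave viability.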
# [15] = qHTS assay for cell viability of the p53RE-bla HCT-116 cell line (AID 743292); note: nearly all actives have a fitted effect of over 55% in size
# In short: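 ATP-based luminescence, 16 h compound exposure at 37 C, p53RE-bla HCT-116 cells at 4,000/well.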
# [16] = molecular target: 3',5'-cyclic-AMP phosphodiesterase 4B (Homo sapiens) (UniProt Q07343); assay: qHTS Assay for Inhibitors of PDE-IV (AID 607; active = well fitted activation curve with a large enough effect in the main read-out, with a control signal flat, not every such curve was filed as active)
# In short: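 The readout is membrane depolarisation from a cAMP-sensing CNG channel, detected with a potential dye at ex 535/em 590. Cells were HEK293-derived (endogenous PDE-IV) at 1000 cells/well, titrated up to 22.9 uM final.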
# [17] = molecular target: Cytochrome P450 3A4 (Homo sapiens) (UniProt P08684); assay: qHTS Assay for Activators of Cytochrome P450 3A4 (AID 885); note: nearly all actives have a fitted effect of over 65% in size
# In short: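 Steps: enzyme/substrate mix dispensed; compound added, 10 min RT; NADPH regeneration solution added, 60 min RT; luciferin detection buffer stops reaction; 20 min later luminescence measured.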
# Cytochrome P450 2C19 (Homo sapiens), sequence (P33261 whole entry, looked up): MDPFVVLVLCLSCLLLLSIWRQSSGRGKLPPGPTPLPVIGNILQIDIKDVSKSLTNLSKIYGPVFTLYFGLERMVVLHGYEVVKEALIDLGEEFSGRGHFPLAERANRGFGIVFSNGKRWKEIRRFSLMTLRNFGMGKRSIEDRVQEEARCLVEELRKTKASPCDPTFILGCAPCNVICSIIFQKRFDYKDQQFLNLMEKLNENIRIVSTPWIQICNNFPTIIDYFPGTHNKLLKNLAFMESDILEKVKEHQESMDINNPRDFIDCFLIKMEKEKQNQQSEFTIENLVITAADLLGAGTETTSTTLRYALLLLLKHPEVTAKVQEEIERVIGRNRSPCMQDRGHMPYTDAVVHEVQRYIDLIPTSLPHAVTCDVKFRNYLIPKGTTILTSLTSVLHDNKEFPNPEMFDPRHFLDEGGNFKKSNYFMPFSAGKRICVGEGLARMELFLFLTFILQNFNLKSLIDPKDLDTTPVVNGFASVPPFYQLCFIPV
# Cytochrome P450 2C9 (Homo sapiens), sequence (P11712 whole entry, looked up): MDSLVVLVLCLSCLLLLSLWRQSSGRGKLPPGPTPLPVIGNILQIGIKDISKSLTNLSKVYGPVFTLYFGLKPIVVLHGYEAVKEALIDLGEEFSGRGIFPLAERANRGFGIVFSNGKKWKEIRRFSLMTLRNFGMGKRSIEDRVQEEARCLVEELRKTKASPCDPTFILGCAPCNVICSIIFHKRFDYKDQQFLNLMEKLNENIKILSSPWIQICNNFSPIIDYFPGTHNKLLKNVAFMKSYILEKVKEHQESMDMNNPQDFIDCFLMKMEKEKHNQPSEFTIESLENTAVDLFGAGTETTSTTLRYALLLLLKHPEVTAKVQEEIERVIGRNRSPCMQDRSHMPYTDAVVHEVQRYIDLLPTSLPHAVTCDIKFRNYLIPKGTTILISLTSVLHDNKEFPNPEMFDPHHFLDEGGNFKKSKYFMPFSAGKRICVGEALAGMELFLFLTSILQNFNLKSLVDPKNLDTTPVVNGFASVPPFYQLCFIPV
# Dual specificity protein kinase CLK4 (Homo sapiens), sequence (Q9HAZ1 whole entry, looked up): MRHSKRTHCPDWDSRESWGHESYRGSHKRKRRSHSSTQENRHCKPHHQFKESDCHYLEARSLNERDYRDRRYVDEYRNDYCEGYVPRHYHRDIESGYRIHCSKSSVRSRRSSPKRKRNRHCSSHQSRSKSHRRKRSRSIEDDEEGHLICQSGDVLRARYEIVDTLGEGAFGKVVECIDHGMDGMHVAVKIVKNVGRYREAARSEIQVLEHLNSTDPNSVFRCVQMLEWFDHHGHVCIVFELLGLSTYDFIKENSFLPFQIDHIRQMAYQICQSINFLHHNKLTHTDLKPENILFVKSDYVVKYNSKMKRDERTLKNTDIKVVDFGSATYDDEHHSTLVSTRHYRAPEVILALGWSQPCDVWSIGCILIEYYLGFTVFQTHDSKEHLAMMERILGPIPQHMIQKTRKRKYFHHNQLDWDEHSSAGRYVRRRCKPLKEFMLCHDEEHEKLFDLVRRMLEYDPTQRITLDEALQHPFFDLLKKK
# 3',5'-cyclic-AMP phosphodiesterase 4B (Homo sapiens), sequence (Q07343 whole entry, looked up): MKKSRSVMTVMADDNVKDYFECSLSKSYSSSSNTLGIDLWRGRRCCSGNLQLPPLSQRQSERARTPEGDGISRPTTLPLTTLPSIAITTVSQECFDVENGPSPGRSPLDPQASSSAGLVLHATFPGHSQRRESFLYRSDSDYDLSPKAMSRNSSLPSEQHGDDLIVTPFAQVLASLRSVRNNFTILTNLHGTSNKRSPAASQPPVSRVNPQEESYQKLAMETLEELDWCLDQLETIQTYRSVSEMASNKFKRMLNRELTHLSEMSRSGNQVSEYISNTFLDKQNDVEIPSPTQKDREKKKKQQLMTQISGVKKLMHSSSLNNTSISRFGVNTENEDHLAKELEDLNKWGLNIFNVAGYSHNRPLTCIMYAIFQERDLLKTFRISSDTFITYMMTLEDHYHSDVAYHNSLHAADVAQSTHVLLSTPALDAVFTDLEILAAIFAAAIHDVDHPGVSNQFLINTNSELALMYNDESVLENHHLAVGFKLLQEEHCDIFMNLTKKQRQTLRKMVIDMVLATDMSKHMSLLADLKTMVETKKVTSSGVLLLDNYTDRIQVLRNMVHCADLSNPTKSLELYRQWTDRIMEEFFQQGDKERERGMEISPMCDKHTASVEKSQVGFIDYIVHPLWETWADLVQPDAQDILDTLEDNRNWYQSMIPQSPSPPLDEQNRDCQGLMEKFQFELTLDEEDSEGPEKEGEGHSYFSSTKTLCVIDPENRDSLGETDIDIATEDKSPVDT
# Cytochrome P450 3A4 (Homo sapiens), sequence (P08684 whole entry, looked up): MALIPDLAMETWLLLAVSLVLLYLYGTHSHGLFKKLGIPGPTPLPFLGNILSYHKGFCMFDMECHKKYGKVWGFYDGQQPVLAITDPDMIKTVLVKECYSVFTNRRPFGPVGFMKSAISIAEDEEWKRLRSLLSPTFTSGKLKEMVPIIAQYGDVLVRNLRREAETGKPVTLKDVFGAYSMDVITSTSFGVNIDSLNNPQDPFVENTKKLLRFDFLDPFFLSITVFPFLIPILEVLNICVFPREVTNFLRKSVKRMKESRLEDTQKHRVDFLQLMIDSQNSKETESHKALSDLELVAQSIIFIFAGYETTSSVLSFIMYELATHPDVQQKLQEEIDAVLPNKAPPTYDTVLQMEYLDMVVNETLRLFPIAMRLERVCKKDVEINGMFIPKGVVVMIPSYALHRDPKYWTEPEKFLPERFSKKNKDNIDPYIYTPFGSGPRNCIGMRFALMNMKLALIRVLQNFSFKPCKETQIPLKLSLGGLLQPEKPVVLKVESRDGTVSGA
# Peroxisome proliferator-activated receptor alpha (Homo sapiens), sequence (Q07869 whole entry, looked up): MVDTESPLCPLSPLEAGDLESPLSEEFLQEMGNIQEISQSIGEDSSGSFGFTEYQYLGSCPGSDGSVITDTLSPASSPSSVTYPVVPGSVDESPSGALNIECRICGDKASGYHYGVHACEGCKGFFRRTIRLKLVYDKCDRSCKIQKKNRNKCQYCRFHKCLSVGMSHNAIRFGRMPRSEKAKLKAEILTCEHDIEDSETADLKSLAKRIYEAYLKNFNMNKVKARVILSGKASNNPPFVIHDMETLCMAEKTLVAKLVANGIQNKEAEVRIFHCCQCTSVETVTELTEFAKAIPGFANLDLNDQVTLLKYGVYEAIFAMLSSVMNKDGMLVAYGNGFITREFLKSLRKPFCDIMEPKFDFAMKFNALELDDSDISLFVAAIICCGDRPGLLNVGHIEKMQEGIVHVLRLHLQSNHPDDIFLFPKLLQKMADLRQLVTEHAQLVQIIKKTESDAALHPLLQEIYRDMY
# Retinoic acid receptor RXR-alpha (Homo sapiens), sequence (P19793 whole entry, looked up): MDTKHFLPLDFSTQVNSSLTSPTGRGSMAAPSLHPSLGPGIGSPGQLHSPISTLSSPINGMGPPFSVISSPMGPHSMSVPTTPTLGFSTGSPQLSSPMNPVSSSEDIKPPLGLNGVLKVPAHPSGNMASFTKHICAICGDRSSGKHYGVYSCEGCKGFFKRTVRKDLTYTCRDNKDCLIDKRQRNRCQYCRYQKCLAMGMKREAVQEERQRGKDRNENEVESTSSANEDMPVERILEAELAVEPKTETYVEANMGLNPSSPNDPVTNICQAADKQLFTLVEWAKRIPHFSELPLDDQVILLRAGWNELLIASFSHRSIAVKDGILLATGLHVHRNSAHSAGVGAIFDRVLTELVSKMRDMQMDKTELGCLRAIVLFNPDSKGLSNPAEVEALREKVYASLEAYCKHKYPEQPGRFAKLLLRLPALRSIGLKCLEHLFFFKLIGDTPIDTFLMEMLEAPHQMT
structure (smiles),measurement,setting,value
COc1ccccc1CNc1nc(-c2ccoc2)nc2ccccc12,"activity change, negative = inhibition",[1],7.68% (inactive)
same,Potency,[2],inactive
same,Potency,[3],inactive
CCCCCCCCCCCCCCCCCCCCCCCCCCCCCCO,"activity change, negative = inhibition",[4],5.84% [at 3.42 µM] (inactive)
same,"activity change, negative = inhibition",[5],4.8% [at 4.27 µM] (inactive)
same,"activity change, negative = inhibition",[6],9.51% [at 4.27 µM] (inactive)
same,"activity change, negative = inhibition",[7],2.96% [at 5 µM] (inactive)
C=C/C(C)=C/C/C=C(\C)CCC=C(C)C,outcome,[4],inactive
same,Potency,[5],35.5 µM (active)
C=CC(=C)CCC=C(C)C,Potency,[8],inactive
same,max response,[9],4.75%
same,max response,[10],7.13% (inactive)
same,activation,[11],0.322% (inactive)
same,max response,[12],-1.83% (inactive)
same,max response,[13],6.84% (inactive)
same,max response,[14],1.18% (inactive)
same,Potency,[15],inactive
same,outcome,[4],inactive
same,Potency,[5],inactive
same,Potency,[6],inactive
COCCn1c(=O)c(-c2ccc(F)cc2)nc2cnc(Oc3ccccc3)nc21,Potency,[16],inactive
same,outcome,[17],inactive
same,Potency,[2],inactive
Cc1ncc(COP(=O)(O)O)c(C)c1O,"activity change, negative = inhibition",[1],9.96% (inactive)
same,Potency,[16],inactive
same,outcome,[4],inactive
same,Potency,[6],7.08 µM (active)
same,outcome,[7],inactive
C=C1C[C@@]23CC[C@H]4[C@@](C)(CCC[C@@]4(C)C(=O)O[C@@H]4O[C@H](CO)[C@@H](O)[C@H](O)[C@H]4O)[C@@H]2CC[C@]1(O[C@@H]1O[C@H](CO)[C@@H](O)[C@H](O[C@@H]2O[C@H](CO)[C@@H](O)[C@H](O)[C@H]2O)[C@H]1O[C@@H]1O[C@@H](C)[C@H](O)[C@@H](O)[C@H]1O)C3,outcome,[7],inactive
O=C(O)[C@H]1O[C@@H](Oc2c(-c3ccc(O)c(O)c3)oc3cc(O)cc(O)c3c2=O)[C@H](O)[C@@H](O)[C@@H]1O,outcome,[4],inactive
same,Potency,[5],14.1 µM (active)
same,outcome,[7],inactive
CC(C)(O)[C@@H]1CC[C@](C)([C@@H]2[C@H](O)C[C@]3(C)C4C[C@@H](O[C@H]5O[C@@H](CO)[C@H](O)[C@@H](O)[C@@H]5O)C5C(C)(C)[C@H](O[C@H]6OC[C@H](O)[C@@H](O)[C@@H]6O)CC[C@]56CC46CC[C@@]23C)O1 (some centres not stated),Potency,[5],inactive
same,Potency,[6],inactive
CC(C)=CCCC(C)=CCCC(C)=CCCC=C(C)CCC=C(C)CCC=C(C)C,outcome,[7],inactive
CCCCC/C=C/C(=O)CCc1ccc(O)c(OC)c1,outcome,[4],inactive
O=C(/C=C/c1ccc(O)c(O)c1)O[C@@H]1CC(C(=O)O)=C[C@@H](O)[C@H]1O,Potency,[5],inactive
O=C(O)CC(O)(C(=O)O)C(O)C(=O)O (configuration not stated),outcome,[7],inactive
CC[C@H](CC[C@@H](C)[C@H]1CCC2C3CCC4C[C@@H](O)CC[C@]4(C)C3CC[C@@]21C)C(C)C (some centres not stated),outcome,[4],inactive
CC(=O)O[C@H]1[C@H](O[C@H]2CC[C@]34C[C@]35CC[C@]3(C)[C@@H]([C@@]6(C)CC[C@@H](C(C)(C)O)O6)[C@@H](O)C[C@@]3(C)[C@@H]5C[C@H](O[C@@H]3O[C@H](CO)[C@@H](O)[C@H](O)[C@H]3O)[C@H]4C2(C)C)OC[C@@H](O)[C@@H]1O,outcome,[4],inactive
same,outcome,[7],inactive
C=C1C[C@@]23CC[C@H]4[C@](C)(CCC[C@]4(C)C(=O)O[C@@H]4O[C@H](CO)[C@@H](O)[C@H](O)[C@H]4O)[C@@H]2CC[C@]1(O[C@H]1O[C@@H](CO)[C@H](O)[C@@H](O)[C@@H]1O)C3,outcome,[4],inactive
same,outcome,[7],inactive
O=C(OC[C@H]1O[C@@H](OC(=O)c2cc(O)c(O)c(O)c2)[C@H](OC(=O)c2cc(O)c(O)c(O)c2)[C@@H](OC(=O)c2cc(O)c(O)c(O)c2)[C@@H]1O)c1cc(O)c(O)c(O)c1,Potency,[5],3.16 µM (active)
same,Potency,[6],3.98 µM (active)
C[C@@H]1O[C@@H](OC[C@H]2OC(Oc3c(-c4ccc(O)c(O)c4)oc4cc(O)cc(O)c4c3=O)[C@H](O)[C@@H](O)[C@@H]2O)[C@H](O)[C@H](O)[C@H]1O (some centres not stated),outcome,[4],inactive
same,Potency,[6],inactive
